High-throughput results as filed in PubChem BioAssay.
Sampled rows, rich in hits. Any-hit rate of the full collection: about 1.8%.
PME-1 inh = PME-1 inhibitors via competitive probe labeling, primary screen, biochemical, fluorescence polarization, FP-Rh probe, HTS; Protein phosphatase methylesterase 1 (Homo sapiens), Q9Y570; recombinant PME-1; inhibition, % at 5.9 µM; hit rate 0.53% among 320,000;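 active = inhibition above the campaign mean of all compounds plus 3 SD, cut at about 26% in these data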;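 also: competitive labeling of PME-1 active site by serine hydrolase directed probe; 0% = PME-1 with DMSO and 100% = wells lacking PME-1 enzyme; inhibitors block probe labeling so polarization falls and inhibition rises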
Target sequence (Q9Y570 whole entry, looked up): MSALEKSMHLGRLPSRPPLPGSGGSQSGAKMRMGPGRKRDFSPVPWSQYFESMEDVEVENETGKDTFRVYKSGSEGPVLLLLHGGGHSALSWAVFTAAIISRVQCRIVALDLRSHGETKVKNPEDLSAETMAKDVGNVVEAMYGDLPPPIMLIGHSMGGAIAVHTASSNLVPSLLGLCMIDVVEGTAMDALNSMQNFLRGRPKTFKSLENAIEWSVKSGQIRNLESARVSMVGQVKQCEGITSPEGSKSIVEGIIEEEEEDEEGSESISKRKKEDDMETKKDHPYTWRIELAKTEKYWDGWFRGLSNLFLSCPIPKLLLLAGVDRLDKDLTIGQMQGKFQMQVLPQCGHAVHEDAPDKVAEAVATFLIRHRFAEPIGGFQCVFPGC
Fam108B counter = mouse Fam108B serine hydrolase inhibitors, primary screen, counter-screen for RBBP9 inhibitor project, biochemical, fluorescence polarization | hit rate 0.33% among 300,000 | inhibition, % at 9.51 µM | recombinant Fam108B, FP-Rh probe fluorescence polarization;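 active = inhibition above the screen mean inhibition plus 3 SD, computed separately per campaign, cut at about 18% in these data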;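 also: inhibitors lower polarization as less probe binds the enzyme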
LYPLA2 counter = LYPLA2 inhibitors, primary screen, counter-screen for PME1 inhibitor project, biochemical, fluorescence polarization, FP-Rh probe ABPP | Acyl-protein thioesterase 2 (Homo sapiens), O95372 | recombinant LYPLA2 | inhibition, % at 5.9 µM | hit rate 0.38% among 320,000 | AID 2177, 2009;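 active = inhibition above the screen-wide mean plus 3 SD, limit set per campaign, cut at about 26% in these data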;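 also: 0% = LYPLA2 with DMSO and 100% = wells lacking LYPLA2 enzyme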
Target sequence (O95372 whole entry, looked up): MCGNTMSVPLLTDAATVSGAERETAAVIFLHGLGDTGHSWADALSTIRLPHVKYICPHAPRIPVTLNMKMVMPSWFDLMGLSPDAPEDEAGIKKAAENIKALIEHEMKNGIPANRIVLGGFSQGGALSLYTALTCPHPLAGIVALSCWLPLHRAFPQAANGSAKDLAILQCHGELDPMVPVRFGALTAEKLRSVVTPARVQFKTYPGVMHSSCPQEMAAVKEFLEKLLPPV
GSTO1 counter = inhibitors of recombinant GSTO1, primary screen, counter-screen for RBBP9 inhibitor project, biochemical, fluorescence polarization; hit rate 1.1% among 300,000; activity-based probe fluorescence polarization; Glutathione S-transferase omega-1 (Homo sapiens), P78417; inhibition, % at 5.96 µM;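 active = inhibition above the campaign mean inhibition plus 3 SD, cut at about 35% in these data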;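 also: 0% = GSTO1-1 with DMSO and 100% = wells lacking GSTO1-1 enzyme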
LYPLA1 inh = LYPLA1 inhibitors, primary screen, counter-screen for PME1 inhibitor project, biochemical, fluorescence polarization, FP-Rh probe ABPP | hit rate 0.16% among 320,000 | recombinant LYPLA1 | inhibition, % at 5.9 µM;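 active = inhibition above the mean of all tested compounds plus 3 SD, set per campaign, cut at about 14% in these data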;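 also: inhibitors block serine hydrolase probe labeling of LYPLA1 so polarization falls; 0% = enzyme with DMSO and 100% = wells lacking LYPLA1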
PAD4 FP inh = human PAD4 inhibitors, primary screen, biochemical, fluorescence polarization, 1536-well format; inhibition, % at 6.36 µM; recombinant PAD4, RCA probe fluorescence polarization; hit rate 0.41% among 330,000;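 active = percent inhibition above a cutoff equal to the mean of all tested compounds plus 3 SD, cut at about 15% in these data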;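 also: 0% = PAD4 with RCA probe and DMSO and 100% = probe without PAD4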
GSTO1 inh conf = GSTO1 inhibitor hit confirmation, counter-screen for RBBP9 inhibitor project, biochemical, fluorescence polarization, triplicate | shares compounds with GSTO1 counter | recombinant GSTO1, probe fluorescence polarization | inhibition, % at 5.96 µM | hit rate 54% among 2,400 | AID 2176, 2009;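 active = inhibition above the primary screen's cutoff, its mean inhibition plus 3 SD, cut at about 35% in these data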;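 also: loss of polarization as inhibitors block binding of rhodamine sulfonate ester activity probe; 0% = GSTO1 with DMSO and 100% = wells lacking GSTO1 enzyme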
* marks the source's active call; other numbers are inactive results.

Screening S=c1[nH]c2ccccc2n2c(=S)[nH]nc12 returned PME-1 inh -1, Fam108B counter 1, LYPLA2 counter 5, GSTO1 counter 59*, LYPLA1 inh 2, PAD4 FP inh 2 and GSTO1 inh conf 39*.
For Cc1csc(NC(C)c2nc3cc(C(F)(F)F)ccc3n2CCCO)n1 (stereo not drawn) the results were PME-1 inh 6, Fam108B counter -3, LYPLA2 counter -5, GSTO1 counter -4, LYPLA1 inh 0 and PAD4 FP inh -3.
Screening Cc1oc2c(c1C(=O)N1CCC(C)CC1)C(=O)c1ccccc1C2=O returned PME-1 inh -7, Fam108B counter 0, LYPLA2 counter 2, GSTO1 counter 40*, LYPLA1 inh 2, PAD4 FP inh 9 and GSTO1 inh conf 8.
`N#CC(=C=[N-])c1nc2ccccc2nc1-[n+]1cccc(NC(=O)c2ccccc2)c1` gave PME-1 inh 7, Fam108B counter -1, LYPLA2 counter -2, GSTO1 counter 59*, LYPLA1 inh 0, PAD4 FP inh 2 and GSTO1 inh conf 23.
Cc1ccc(C)c(NC(=O)CSc2nnc(-c3n[nH]c4ccccc34)o2)c1 was read as PME-1 inh -12, Fam108B counter -3, LYPLA2 counter -5, GSTO1 counter 39*, LYPLA1 inh -3, PAD4 FP inh -4 and GSTO1 inh conf 29.
`CC(=O)Oc1ccc(N(C(C)=O)S(=O)(=O)c2cccs2)c2ccccc12` gave PME-1 inh 12, Fam108B counter -2, LYPLA2 counter 0, GSTO1 counter 52*, LYPLA1 inh -1, PAD4 FP inh -5 and GSTO1 inh conf 14.
`CCn1c(C)nc2cc(C(=O)N/N=C/c3cccc(O)c3O)ccc21` gave PME-1 inh 0, Fam108B counter 2, LYPLA2 counter -7, GSTO1 counter 45*, LYPLA1 inh -8, PAD4 FP inh 3 and GSTO1 inh conf 5.
`CCOC(=O)C1=C(C)N=c2s/c(=C\c3cccc(OCC(=O)O)c3)c(=O)n2C1c1ccccc1OC` (stereo not drawn) gave PME-1 inh 1, Fam108B counter 2, LYPLA2 counter 2, GSTO1 counter 1, LYPLA1 inh 2 and PAD4 FP inh 6.
COc1cccc(NC(=O)CSc2nnc(-c3ccco3)c(-c3ccco3)n2)c1 was read as PME-1 inh -7, Fam108B counter 8, LYPLA2 counter -10, GSTO1 counter 50*, LYPLA1 inh -8, PAD4 FP inh 4 and GSTO1 inh conf 16.
c1ccc(CSc2nnc(-c3ccco3)n2Cc2ccco2)cc1 was read as PME-1 inh 4, Fam108B counter -2, LYPLA2 counter 6, GSTO1 counter -9, LYPLA1 inh 3 and PAD4 FP inh 3.
Screening Cc1cc(NC(=O)CSc2ncnc3sc(C)c(C)c23)no1 returned PME-1 inh -1, Fam108B counter 1, LYPLA2 counter -2, GSTO1 counter 6, LYPLA1 inh 2 and PAD4 FP inh -2.
`CCCc1cc(=O)oc2cc(C)cc(OCC(=O)Nc3cccnc3)c12` gave PME-1 inh -6, Fam108B counter 2, LYPLA2 counter 7, GSTO1 counter 5, LYPLA1 inh -3 and PAD4 FP inh 1.
For CCN(CC(=O)Nc1ccc2c(c1)OCCO2)C(=O)CSCC(=O)Nc1ccc(C)cc1 the results were PME-1 inh -10, Fam108B counter 0, LYPLA2 counter -7, GSTO1 counter 8, LYPLA1 inh 0 and PAD4 FP inh -5.
COc1ccccc1/C=C/C=N\N1CCN(Cc2ccccc2Cl)CC1 was read as PME-1 inh 5, Fam108B counter 4, LYPLA2 counter 10, GSTO1 counter -1, LYPLA1 inh 3 and PAD4 FP inh -2.
COC(=O)CCCC1=CC2=C(c3ccccc3)C(=O)C(C)(OC(=O)C3CCCC3)C(=O)C2=CN1CC1CC1 (stereo not drawn) was read as PME-1 inh 7, Fam108B counter -1, LYPLA2 counter 1, GSTO1 counter 49*, LYPLA1 inh -4, PAD4 FP inh -6 and GSTO1 inh conf 8.
Screening O=C1c2ccccc2S(=O)(=O)c2cc(N3CCc4ccccc4C3)ccc21 returned PME-1 inh 2, Fam108B counter 2, LYPLA2 counter 18, GSTO1 counter -5, LYPLA1 inh -2 and PAD4 FP inh 2.
COCC1CCCCN1C(=O)c1ccc2nc(Cc3ccc(OC)c(OC)c3)oc2c1 (stereo not drawn) was read as PME-1 inh 7, Fam108B counter -2, LYPLA2 counter 3, GSTO1 counter 2, LYPLA1 inh -1 and PAD4 FP inh -3.
Screening COc1ccc(S(=O)(=O)N(C)CC(=O)NCCN2CCOCC2)cc1Cl returned PME-1 inh 4, Fam108B counter -1, LYPLA2 counter 2, GSTO1 counter 5, LYPLA1 inh -1 and PAD4 FP inh -3.
For CC(C(=O)OCC(=O)Nc1cccc(S(=O)(=O)N2CCOCC2)c1)N1C(=O)c2ccccc2C1=O (stereo not drawn) the results were PME-1 inh -3, Fam108B counter 4, LYPLA2 counter 0, GSTO1 counter 39*, LYPLA1 inh -4, PAD4 FP inh 2 and GSTO1 inh conf 24.
Cc1cc(C(=O)NNC(=O)c2ccc(Cl)cc2)no1 was read as PME-1 inh 5, Fam108B counter 3, LYPLA2 counter 3, GSTO1 counter 48*, LYPLA1 inh 0, PAD4 FP inh -1 and GSTO1 inh conf 7.
O=C(NCCc1ccc(O)c(O)c1)C1COc2ccccc2O1 (stereo not drawn) was read as PME-1 inh 2, Fam108B counter 4, LYPLA2 counter -6, GSTO1 counter 55*, LYPLA1 inh -4, PAD4 FP inh -5 and GSTO1 inh conf 9.
COc1ccc(C(=O)CSc2nnc(CNC(=O)c3ccc(OC)cc3)n2C)cc1 was read as PME-1 inh -3, Fam108B counter -4, LYPLA2 counter 10, GSTO1 counter 6, LYPLA1 inh 4 and PAD4 FP inh -8.
Screening O=c1cc(C(Cl)(Cl)Cl)oc2c1ccc1ccccc12 returned PME-1 inh -10, Fam108B counter 0, LYPLA2 counter 1, GSTO1 counter 47*, LYPLA1 inh -2, PAD4 FP inh 1 and GSTO1 inh conf 80*.
O=[N+]([O-])c1ccc2c(c1N1CCCCC1)=NC1(CCCCC1)[N+]=2[O-] was read as PME-1 inh 7, Fam108B counter 7, LYPLA2 counter 2, GSTO1 counter 57*, LYPLA1 inh 0, PAD4 FP inh -2 and GSTO1 inh conf 6.
